# From paper PMC7862700, “An all-to-all approach to the identification of sequence-specific readers for epigenetic DNA modifications on cytosine”
# Legend:
# Assay in all cases: DAPPL (digital affinity profiling via proximity ligation, sequencing); 10 mM Tris-HCl pH 7.5, 50 mM NaCl, 1 mM DTT, 4% glycerol, room temperature, 30 min; GST-TFs on glutathione beads, 16-mer random dsDNA library, 0.1% formaldehyde crosslink after washing; high values mean tight binding
# [1] = biological target: T1, FEV (Homo sapiens, UniProt Q99581 1-238); details: protein: recombinant; tags: N-terminal GST; dsDNA, one strand shown
# T1 sequence: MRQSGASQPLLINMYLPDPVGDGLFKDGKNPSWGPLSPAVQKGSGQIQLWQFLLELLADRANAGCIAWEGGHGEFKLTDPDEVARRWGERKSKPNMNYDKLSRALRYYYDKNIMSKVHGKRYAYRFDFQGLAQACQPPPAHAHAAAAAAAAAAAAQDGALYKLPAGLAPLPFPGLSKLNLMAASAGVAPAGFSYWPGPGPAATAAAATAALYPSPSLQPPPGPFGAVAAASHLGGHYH
# Method in brief: (§1)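 Pools were built from human transcription factors expressed in yeast as GST fusions, captured on glutathione beads and DNA-barcoded, along with a tag-only sample. Incubation with 200 nmole of a 16-mer random double-stranded DNA library lasted 30 min at room temperature in Tris/NaCl/DTT/glycerol buffer, and was followed by washing, 0.1% formaldehyde crosslinking, proximity ligation, PCR amplification and Illumina NextSeq500 sequencing. Binding signal is the quotient of each hexamer's read frequency for a factor and its frequency for the tag-only sample.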
# [2] = biological target: ETV5 (Homo sapiens, UniProt P41161 1-510); details: protein: recombinant; tags: N-terminal GST; dsDNA, one strand shown
# Sequence of ETV5 (P41161 whole entry): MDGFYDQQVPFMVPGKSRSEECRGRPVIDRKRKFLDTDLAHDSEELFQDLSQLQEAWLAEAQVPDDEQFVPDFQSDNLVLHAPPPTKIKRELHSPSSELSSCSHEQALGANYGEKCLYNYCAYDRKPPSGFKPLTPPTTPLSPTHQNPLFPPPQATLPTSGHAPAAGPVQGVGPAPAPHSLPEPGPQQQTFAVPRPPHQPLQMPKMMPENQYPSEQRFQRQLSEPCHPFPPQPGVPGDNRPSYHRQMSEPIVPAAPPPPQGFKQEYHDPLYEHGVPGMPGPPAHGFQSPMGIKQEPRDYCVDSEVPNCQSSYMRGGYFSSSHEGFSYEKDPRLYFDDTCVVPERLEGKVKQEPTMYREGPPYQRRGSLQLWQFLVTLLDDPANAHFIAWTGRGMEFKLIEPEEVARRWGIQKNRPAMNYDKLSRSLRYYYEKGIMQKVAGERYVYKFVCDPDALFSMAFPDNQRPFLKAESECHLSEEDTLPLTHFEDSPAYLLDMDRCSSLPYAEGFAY
# Method in brief: as §1
# [3] = biological target: HSF1 (Homo sapiens, UniProt Q00613 1-529); details: protein: recombinant; tags: N-terminal GST; chain copies: 3; dsDNA, one strand shown
# Sequence of HSF1 (Q00613 whole entry): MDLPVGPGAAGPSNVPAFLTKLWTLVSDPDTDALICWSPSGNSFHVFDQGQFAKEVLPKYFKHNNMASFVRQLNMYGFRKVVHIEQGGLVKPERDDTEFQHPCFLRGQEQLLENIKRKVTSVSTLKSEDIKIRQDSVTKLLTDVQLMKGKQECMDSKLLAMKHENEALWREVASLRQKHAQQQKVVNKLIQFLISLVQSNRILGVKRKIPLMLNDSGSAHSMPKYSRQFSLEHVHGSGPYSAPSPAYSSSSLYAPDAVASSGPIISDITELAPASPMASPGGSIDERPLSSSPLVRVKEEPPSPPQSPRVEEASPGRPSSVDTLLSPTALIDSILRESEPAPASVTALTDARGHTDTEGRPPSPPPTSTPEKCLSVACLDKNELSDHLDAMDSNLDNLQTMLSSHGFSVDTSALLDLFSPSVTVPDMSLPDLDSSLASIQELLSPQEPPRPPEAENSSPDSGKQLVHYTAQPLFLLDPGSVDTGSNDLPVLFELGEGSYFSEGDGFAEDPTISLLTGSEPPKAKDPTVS
# Method in brief: as §1
# [4] = biological target: T2, SPIC (Homo sapiens, UniProt Q8N5J4 1-248); details: protein: recombinant; tags: N-terminal GST; dsDNA, one strand shown
# T2 sequence: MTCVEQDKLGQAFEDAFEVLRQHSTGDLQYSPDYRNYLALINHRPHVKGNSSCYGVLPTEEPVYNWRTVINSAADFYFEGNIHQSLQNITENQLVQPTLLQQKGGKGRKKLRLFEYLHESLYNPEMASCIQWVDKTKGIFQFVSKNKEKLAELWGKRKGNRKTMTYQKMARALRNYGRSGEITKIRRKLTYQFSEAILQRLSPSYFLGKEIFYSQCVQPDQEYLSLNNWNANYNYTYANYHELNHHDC
# Method in brief: as §1
# [5] = biological target: ELF4 (Homo sapiens, UniProt Q99607 1-663); details: protein: recombinant; tags: N-terminal GST; dsDNA, one strand shown
# Sequence of ELF4 (Q99607 whole entry): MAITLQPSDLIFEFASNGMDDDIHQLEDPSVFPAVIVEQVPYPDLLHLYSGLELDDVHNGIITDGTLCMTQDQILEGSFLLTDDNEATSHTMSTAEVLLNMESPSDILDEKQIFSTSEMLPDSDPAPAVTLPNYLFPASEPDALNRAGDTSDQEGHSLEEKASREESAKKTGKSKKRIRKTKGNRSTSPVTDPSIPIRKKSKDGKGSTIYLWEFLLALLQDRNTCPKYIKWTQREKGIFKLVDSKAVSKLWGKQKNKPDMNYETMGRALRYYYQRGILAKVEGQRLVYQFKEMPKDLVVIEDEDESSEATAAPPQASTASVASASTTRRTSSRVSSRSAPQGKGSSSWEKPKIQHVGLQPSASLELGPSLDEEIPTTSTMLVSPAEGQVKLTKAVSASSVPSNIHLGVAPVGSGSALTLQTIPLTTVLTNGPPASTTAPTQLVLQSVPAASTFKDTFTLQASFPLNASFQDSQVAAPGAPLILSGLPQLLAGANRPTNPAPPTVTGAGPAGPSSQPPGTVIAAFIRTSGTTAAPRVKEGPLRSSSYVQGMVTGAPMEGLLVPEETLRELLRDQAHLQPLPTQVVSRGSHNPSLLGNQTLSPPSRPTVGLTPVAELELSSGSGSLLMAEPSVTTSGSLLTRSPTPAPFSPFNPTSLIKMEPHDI
# Method in brief: as §1
# [6] = biological target: T3, ELK4 (Homo sapiens, UniProt P28324-2 1-405); details: protein: recombinant; tags: N-terminal GST; dsDNA, one strand shown
# T3 sequence: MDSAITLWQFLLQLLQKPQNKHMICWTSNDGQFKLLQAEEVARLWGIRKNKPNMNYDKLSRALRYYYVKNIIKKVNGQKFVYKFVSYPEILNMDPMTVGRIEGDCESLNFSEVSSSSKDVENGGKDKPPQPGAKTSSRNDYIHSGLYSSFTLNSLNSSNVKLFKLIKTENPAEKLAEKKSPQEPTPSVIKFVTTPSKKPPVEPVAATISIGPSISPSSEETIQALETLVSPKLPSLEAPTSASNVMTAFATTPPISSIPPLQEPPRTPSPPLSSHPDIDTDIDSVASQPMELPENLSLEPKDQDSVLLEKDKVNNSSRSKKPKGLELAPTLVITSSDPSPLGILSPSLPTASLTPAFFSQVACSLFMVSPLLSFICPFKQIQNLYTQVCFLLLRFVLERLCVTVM
# Method in brief: as §1
# [7] = biological target: T4, ETV2 (Homo sapiens, UniProt O00321 1-342); details: protein: recombinant; tags: N-terminal GST; dsDNA, one strand shown
# T4 sequence: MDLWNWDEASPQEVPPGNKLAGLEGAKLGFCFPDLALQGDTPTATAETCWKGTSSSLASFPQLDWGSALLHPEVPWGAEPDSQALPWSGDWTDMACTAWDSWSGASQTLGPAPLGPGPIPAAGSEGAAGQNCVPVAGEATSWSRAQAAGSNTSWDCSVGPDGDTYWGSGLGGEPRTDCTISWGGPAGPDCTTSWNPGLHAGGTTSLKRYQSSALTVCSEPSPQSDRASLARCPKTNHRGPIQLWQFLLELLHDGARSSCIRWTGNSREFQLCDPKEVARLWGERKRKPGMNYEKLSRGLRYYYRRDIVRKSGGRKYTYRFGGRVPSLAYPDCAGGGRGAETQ
# Method in brief: as §1
# [8] = biological target: T5, ELF3 (Homo sapiens, UniProt P78545 1-371); details: protein: recombinant; tags: N-terminal GST; dsDNA, one strand shown
# T5 sequence: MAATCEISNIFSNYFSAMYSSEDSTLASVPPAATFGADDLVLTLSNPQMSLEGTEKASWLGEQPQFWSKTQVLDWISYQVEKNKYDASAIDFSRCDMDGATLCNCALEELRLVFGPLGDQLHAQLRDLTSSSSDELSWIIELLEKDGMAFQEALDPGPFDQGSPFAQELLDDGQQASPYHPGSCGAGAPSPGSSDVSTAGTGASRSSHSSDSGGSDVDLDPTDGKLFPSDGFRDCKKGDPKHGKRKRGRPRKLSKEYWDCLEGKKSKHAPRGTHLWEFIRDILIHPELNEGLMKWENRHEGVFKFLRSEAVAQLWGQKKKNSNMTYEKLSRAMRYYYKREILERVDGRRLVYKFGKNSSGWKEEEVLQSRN
# Method in brief: as §1
# [9] = biological target: CRX (Homo sapiens, UniProt O43186 1-299); details: protein: recombinant; tags: N-terminal GST; dsDNA, one strand shown
# Sequence of CRX (O43186 whole entry): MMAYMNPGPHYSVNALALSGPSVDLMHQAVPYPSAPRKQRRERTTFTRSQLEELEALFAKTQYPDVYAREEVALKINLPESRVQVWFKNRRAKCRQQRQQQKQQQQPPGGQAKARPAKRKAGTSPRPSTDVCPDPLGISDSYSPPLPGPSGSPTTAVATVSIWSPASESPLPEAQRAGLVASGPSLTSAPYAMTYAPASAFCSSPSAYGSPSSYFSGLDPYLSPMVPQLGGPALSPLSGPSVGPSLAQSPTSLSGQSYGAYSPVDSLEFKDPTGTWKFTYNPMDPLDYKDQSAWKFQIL
# Method in brief: as §1
# [10] = biological target: ETV1 (Homo sapiens, UniProt P50549 1-477); details: protein: recombinant; tags: N-terminal GST; dsDNA, one strand shown
# Sequence of ETV1 (P50549 whole entry): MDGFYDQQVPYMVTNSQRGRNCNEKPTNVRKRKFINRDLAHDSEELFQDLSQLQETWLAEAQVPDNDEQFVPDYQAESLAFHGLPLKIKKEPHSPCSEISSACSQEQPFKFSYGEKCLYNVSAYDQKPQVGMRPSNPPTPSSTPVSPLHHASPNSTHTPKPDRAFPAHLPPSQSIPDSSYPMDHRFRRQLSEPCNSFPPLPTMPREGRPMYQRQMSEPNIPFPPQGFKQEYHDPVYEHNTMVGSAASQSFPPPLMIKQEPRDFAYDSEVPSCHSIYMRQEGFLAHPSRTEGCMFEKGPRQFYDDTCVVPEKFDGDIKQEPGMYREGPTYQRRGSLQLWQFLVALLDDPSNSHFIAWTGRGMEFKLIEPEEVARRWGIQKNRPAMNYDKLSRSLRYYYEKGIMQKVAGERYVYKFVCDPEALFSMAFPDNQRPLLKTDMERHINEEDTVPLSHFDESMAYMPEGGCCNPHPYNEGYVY
# Method in brief: as §1
# [11] = biological target: T6, ERF (Homo sapiens, UniProt P50548 1-548); details: protein: recombinant; tags: N-terminal GST; dsDNA, one strand shown
# T6 sequence: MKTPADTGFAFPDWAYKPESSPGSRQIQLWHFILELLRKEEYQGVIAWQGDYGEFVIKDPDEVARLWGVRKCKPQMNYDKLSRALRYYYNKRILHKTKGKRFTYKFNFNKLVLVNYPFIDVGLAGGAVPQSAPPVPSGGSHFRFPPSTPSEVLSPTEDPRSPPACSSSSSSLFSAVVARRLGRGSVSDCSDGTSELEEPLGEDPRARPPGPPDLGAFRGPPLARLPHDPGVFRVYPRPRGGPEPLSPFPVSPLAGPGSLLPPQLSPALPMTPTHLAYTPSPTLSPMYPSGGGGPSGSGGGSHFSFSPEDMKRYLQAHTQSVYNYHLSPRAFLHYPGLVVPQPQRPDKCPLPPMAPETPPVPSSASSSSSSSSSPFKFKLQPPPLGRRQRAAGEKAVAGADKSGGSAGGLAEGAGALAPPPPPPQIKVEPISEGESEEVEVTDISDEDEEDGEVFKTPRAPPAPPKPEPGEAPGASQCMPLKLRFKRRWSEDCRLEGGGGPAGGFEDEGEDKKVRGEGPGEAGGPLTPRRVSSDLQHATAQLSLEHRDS
# Method in brief: as §1
# [12] = biological target: T7, ETV3L (Homo sapiens, UniProt Q6ZN32 1-361); details: protein: recombinant; tags: N-terminal GST; dsDNA, one strand shown
# T7 sequence: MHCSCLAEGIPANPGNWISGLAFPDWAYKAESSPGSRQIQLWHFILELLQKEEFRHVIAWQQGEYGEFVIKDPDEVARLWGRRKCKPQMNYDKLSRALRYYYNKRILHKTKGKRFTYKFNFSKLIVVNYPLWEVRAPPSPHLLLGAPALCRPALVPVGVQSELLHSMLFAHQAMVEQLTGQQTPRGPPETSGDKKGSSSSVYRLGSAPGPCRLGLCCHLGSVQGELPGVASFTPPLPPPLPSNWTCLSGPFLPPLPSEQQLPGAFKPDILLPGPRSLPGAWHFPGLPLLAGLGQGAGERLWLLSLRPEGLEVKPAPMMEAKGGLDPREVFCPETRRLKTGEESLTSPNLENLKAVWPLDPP
# Method in brief: as §1
# [13] = biological target: T8, ETS2 (Homo sapiens, UniProt P15036 1-469); details: protein: recombinant; tags: N-terminal GST; dsDNA, one strand shown
# T8 sequence: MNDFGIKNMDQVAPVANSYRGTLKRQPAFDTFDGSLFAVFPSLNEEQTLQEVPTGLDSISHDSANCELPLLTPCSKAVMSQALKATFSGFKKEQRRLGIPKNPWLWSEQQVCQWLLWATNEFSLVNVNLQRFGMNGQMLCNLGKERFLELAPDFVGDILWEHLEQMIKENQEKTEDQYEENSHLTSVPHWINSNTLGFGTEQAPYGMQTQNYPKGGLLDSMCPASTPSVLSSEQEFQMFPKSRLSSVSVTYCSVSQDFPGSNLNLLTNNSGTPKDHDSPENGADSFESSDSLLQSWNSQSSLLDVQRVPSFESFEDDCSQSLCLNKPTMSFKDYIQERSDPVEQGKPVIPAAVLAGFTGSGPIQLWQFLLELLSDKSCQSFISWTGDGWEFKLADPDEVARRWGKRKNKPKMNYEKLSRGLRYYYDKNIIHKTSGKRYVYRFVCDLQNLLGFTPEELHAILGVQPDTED
# Method in brief: as §1
# [14] = biological target: T9, SPDEF (Homo sapiens, UniProt O95238 1-335); details: protein: recombinant; tags: N-terminal GST; dsDNA, one strand shown
# T9 sequence: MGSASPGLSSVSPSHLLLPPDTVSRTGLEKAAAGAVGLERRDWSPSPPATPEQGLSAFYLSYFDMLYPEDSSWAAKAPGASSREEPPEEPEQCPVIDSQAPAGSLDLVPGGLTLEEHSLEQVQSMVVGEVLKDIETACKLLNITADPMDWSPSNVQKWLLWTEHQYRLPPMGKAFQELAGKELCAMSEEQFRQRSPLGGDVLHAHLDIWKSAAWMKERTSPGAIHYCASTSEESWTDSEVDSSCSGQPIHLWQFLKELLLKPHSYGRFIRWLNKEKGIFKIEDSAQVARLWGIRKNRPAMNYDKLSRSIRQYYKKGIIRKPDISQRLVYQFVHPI
# Method in brief: as §1
# [15] = biological target: T10, ETV7 (Homo sapiens, UniProt Q9Y603 1-341); details: protein: recombinant; tags: N-terminal GST; dsDNA, one strand shown
# T10 sequence: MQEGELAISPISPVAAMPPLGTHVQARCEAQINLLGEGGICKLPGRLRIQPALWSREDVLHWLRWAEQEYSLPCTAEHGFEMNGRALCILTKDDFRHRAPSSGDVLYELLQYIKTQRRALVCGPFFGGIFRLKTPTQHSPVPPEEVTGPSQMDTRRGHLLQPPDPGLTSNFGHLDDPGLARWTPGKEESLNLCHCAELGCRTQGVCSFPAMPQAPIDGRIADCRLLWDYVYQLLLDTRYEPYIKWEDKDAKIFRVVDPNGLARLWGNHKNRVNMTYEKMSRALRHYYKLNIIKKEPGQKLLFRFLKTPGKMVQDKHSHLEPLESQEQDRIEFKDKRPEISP
# Method in brief: as §1
# [16] = biological target: T11, ELF5 (Homo sapiens, UniProt Q9UKW6-2 1-255); details: protein: recombinant; tags: N-terminal GST; dsDNA, one strand shown
# T11 sequence: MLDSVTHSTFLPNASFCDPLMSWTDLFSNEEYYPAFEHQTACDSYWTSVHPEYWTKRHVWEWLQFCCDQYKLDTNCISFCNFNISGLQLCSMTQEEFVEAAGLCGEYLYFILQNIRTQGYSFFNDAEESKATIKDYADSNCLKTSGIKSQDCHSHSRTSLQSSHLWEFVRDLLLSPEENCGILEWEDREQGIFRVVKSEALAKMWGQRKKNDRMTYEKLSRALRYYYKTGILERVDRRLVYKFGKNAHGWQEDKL
# Method in brief: as §1
# [17] = biological target: T12, ETV3 (Homo sapiens, UniProt P41162-2 1-143); details: protein: recombinant; tags: N-terminal GST; dsDNA, one strand shown
# T12 sequence: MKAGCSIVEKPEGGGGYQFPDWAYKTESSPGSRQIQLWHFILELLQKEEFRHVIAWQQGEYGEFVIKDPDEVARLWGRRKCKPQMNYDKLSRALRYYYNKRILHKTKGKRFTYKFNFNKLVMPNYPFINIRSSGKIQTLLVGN
# Method in brief: as §1
# [18] = biological target: ETV6 (Homo sapiens, UniProt P41212 1-452); details: protein: recombinant; tags: N-terminal GST; dsDNA, one strand shown
# Sequence of ETV6 (P41212 whole entry): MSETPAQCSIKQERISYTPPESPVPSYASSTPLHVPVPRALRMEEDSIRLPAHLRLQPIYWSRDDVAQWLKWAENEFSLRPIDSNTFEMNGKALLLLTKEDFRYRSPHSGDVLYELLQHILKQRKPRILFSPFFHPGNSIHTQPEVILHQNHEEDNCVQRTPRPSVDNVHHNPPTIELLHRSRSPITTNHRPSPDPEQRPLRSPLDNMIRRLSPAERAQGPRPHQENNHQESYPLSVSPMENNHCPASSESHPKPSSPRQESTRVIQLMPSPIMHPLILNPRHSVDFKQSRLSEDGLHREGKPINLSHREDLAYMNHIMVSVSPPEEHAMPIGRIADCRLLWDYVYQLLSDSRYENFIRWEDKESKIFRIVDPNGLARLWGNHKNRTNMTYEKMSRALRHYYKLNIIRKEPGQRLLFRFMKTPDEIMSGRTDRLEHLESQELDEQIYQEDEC
# Method in brief: as §1
sequence,measurement,setting,value
ACATCC,binding signal,[1],"3.7 fold enrichment (6-mer frequency, TF over GST control)"
same,binding signal,[2],"2.77 fold enrichment (6-mer frequency, TF over GST control)"
same,binding signal,[3],"1.06 fold enrichment (6-mer frequency, TF over GST control)"
same,binding signal,[4],"2.43 fold enrichment (6-mer frequency, TF over GST control)"
same,binding signal,[5],"2.28 fold enrichment (6-mer frequency, TF over GST control)"
same,binding signal,[6],"2.29 fold enrichment (6-mer frequency, TF over GST control)"
same,binding signal,[7],"2.61 fold enrichment (6-mer frequency, TF over GST control)"
same,binding signal,[8],"2.38 fold enrichment (6-mer frequency, TF over GST control)"
same,binding signal,[9],"1.05 fold enrichment (6-mer frequency, TF over GST control)"
same,binding signal,[10],"2.66 fold enrichment (6-mer frequency, TF over GST control)"
same,binding signal,[11],"2.41 fold enrichment (6-mer frequency, TF over GST control)"
same,binding signal,[12],"2.46 fold enrichment (6-mer frequency, TF over GST control)"
same,binding signal,[13],"2.68 fold enrichment (6-mer frequency, TF over GST control)"
same,binding signal,[14],"5.32 fold enrichment (6-mer frequency, TF over GST control)"
same,binding signal,[15],"2.28 fold enrichment (6-mer frequency, TF over GST control)"
same,binding signal,[16],"3.25 fold enrichment (6-mer frequency, TF over GST control)"
same,binding signal,[17],"2.88 fold enrichment (6-mer frequency, TF over GST control)"
same,binding signal,[18],"2.49 fold enrichment (6-mer frequency, TF over GST control)"
